G9a inh-1: qHTS Assay for Inhibitors of Histone Lysine Methyltransferase G9a. Histone-lysine N-methyltransferase EHMT2 (Homo sapiens), Q96KQ7. G9a H3K9 monomethylation, AlphaScreen, 2 h. Potency, µM (series often up to 102 µM), for the others: top-dose activity, negative = inhibition, usual class: inhibitors. 8.8% of 350,000 active; also: potency is read from the fitted curve at half-maximal effect; % is scaled to controls: 0 for no effect and ±100 for the full control effect; nearly all actives have a fitted effect of over 75% in size
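Using a bead-based AlphaScreen, monomethylated H3K9 product from 2 h room-temperature reactions (G9a 20 nM, peptide 500 nM, SAM 20 uM) was detected with 0.5 ug/mL rabbit anti-H3K9me1 antibody.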
JMJD2A Tudor inh: qHTS Assay for Inhibitors of JMJD2A-Tudor Domain; Lysine-specific demethylase 4A (Homo sapiens), O75164; AlphaScreen JMJD2A-Tudor / H3K4me3 peptide binding; Potency, µM (top dose mostly 114 µM), for the others: top-dose activity change, negative = inhibition, hits mostly inhibitors; 4.4% of 390,000 active; also: potency is read from the fitted curve at half-maximal effect; % is scaled to controls: 0 for no effect and ±100 for the full control effect; nearly all actives have a fitted effect of over 50% in size
Target sequence (O75164 whole entry, looked up, the tested form may be a part): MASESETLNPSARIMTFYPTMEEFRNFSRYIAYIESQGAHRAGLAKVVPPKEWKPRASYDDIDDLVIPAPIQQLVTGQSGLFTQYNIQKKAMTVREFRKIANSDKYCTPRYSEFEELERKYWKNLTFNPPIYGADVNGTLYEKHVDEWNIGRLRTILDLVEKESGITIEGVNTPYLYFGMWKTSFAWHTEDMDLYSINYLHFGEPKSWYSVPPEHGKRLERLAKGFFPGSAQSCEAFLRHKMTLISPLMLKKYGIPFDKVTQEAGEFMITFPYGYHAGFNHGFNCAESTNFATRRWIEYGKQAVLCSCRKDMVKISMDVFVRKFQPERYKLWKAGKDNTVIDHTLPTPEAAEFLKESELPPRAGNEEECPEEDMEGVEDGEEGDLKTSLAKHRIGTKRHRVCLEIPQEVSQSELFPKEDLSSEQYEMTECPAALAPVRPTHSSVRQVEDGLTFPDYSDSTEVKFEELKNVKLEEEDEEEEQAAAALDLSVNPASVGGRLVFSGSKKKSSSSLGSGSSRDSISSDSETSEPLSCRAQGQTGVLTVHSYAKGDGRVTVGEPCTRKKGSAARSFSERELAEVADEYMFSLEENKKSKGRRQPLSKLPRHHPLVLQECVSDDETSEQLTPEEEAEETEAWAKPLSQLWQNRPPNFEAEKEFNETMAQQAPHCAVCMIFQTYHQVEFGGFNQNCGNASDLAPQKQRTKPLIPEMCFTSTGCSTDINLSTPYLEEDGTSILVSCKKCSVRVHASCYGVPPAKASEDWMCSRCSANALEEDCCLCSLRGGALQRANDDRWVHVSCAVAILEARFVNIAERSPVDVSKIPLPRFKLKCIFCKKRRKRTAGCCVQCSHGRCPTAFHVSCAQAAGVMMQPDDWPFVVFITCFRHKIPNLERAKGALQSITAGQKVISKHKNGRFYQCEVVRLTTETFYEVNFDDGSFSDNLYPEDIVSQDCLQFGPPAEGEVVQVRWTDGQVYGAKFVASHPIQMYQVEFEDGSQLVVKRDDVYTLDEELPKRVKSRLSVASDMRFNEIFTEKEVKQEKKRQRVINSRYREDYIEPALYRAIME
HP1b binding inh: HTS for Inhibitors of HP1-beta Chromodomain Interactions with Methylated Histone Tails. Chromobox protein homolog 1 (Homo sapiens), P83916. AlphaScreen HP1-beta / biotin-H3K9me3 peptide binding. 0.56% of 390,000 active. AID 540317, 2011. Potency, µM (titrated, usually from 114 µM), without a hit: at the highest dose activity change, negative = inhibition, usual class: inhibitors; also: potency is read from the fitted curve at half-maximal effect; nearly all actives have a fitted effect of over 70% in size
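AlphaScreen: HP1-beta (50 nM) preformed 30 min with biotin-H3(1-18)K9me3 peptide (50 nM) in PBS pH 7.4, 0.01% Tween-20. Compound added for 30 min at RT, then streptavidin donor/nickel chelate acceptor beads (10 ug/mL) for 30 min.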
L3MBTL1 block: qHTS Assay for the Inhibitors of L3MBTL1. 0.66% of 230,000 active. AID 485360, 2010. AlphaScreen L3MBTL1–H3K9me1 peptide binding. Potency, µM (highest dose often 57.1 µM), for the others: at the highest dose activity, negative = inhibition, usual class: inhibitors; also: potency is read from the fitted curve at half-maximal effect; % is scaled to controls: 0 for no effect and ±100 for the full control effect; nearly all actives have a fitted effect of over 60% in size
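AlphaScreen assay: L3MBTL1 (50 nM final) was preincubated 30 min at room temperature with biotinylated H3(1-15)K9me1 peptide (75 nM final), then 30 min with library compounds; streptavidin donor and nickel chelate acceptor beads (10 ug/mL final) added, 30 min dark.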
GLS inhibitor: qHTS for Inhibitors of Glutaminase (GLS). 0.21% of 410,000 active. Glutaminase kidney isoform, mitochondrial (Homo sapiens), O94925. Potency, µM (titrated, usually from 45.5 µM), without a hit: at the highest dose activity change, negative = inhibition, usual class: inhibitors. GLS enzymatic activity, qHTS titration; also: potency is read from the fitted curve at half-maximal effect; % is scaled to controls: 0 for no effect and ±100 for the full control effect
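Compounds were pin-transferred onto hKGA, after which L-glutamine (1 mM solution) and a detection mix of glutamate oxidase, HRP and Amplex Red were added. Initial and 30 min RT fluorescence reads were collected.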
BAZ2B block: qHTS Assay for Inhibitors of BAZ2B. 4.4% of 360,000 active. Bromodomain adjacent to zinc finger domain protein 2B (Homo sapiens), Q9UIF8. AlphaScreen BAZ2B-H3K14Ac peptide displacement. Potency, µM (top dose mostly 114 µM), without a hit: at the highest dose activity change, negative = inhibition, usual class: inhibitors; also: potency is read from the fitted curve at half-maximal effect; % is scaled to controls: 0 for no effect and ±100 for the full control effect; nearly all actives have a fitted effect of over 60% in size
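BAZ2B (50 nM) with biotin-H3(5-23)K14Ac peptide (50 nM) in PBS pH 7.4, 0.01% Tween-20, preformed 30 min, then compound 30 min at room temperature; top concentration 110uM. AlphaScreen streptavidin donor/nickel chelate acceptor beads (10 ug/mL final), 20 min dark, signal read.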
JMJD2E confirm: Confirmation qHTS Assay for Inhibitors of Human Jumonji Domain Containing 2E (JMJD2E) | 93% of 140 active | Recombinant JMJD2E, FDH-coupled NADH fluorescence (FDH is formaldehyde dehydrogenase) | Potency, µM (titrated, usually from 56.8 µM), inactives show at the highest dose activity change, negative = inhibition, usual class: inhibitors | shares compounds with JMJD2A Tudor inh
FDH counter: Counterscreen for JMJD2E Inhibitors: qHTS Assay for Inhibitors of Formaldehyde Dehydrogenase (FDH). shares compounds with JMJD2A Tudor inh. 10% of 140 active. AID 2680, 2010. Potency, µM (titrated, usually from 56.7 µM), without a hit: at the highest dose activity, negative = inhibition, actives largely listed as inhibitors. FDH enzyme assay, NADH fluorescence kinetic
G9a inh-2: qHTS Assay for Inhibitors of Histone Lysine Methyltransferase G9a: Hit Confirmation; shares compounds with JMJD2A Tudor inh; G9a H3K9 monomethylation, AlphaScreen, 2 h; Potency, µM, usual class: inhibitors; 89% of 370 active; also: potency is read from the fitted curve at half-maximal effect; nearly all actives have a fitted effect of over 65% in size
RGS4 confirm: qHTS for Inhibitors of Regulator of G Protein Signaling(RGS) 4: Hit Validation. shares compounds with JMJD2A Tudor inh. RGS4 GAP activity, Transcreener GDP fluorescence polarization. Potency, µM, hits mostly inhibitors. 80% of 25 active
The depositor's hits bear a star; ? = inconclusive; . = no result shown; [ ] = remark or other dose. A selection: hits, their analogues and other compounds. The true share with any hit is near 10%. Calls follow the shape of the dose curve; as a rule, active = well fitted curve in the direction sought with a large enough effect; inconclusive = small, poorly fitted or top-dose-only effect, or another doubt; inactive = no such curve, though single readings can be large; an effect the other way counts as inactive or inconclusive.

SMILES	G9a inh-1	JMJD2A Tudor inh	HP1b binding inh	L3MBTL1 block	GLS inhibitor	BAZ2B block	G9a inh-2	others
NC(=O)C1CCN(C(c2ccccc2F)c2nnnn2Cc2ccco2)CC1 (configuration not stated)	2.0%[12.7 µM]	-26.6%	26.4%	13.3%	9.7%	?	.
COc1ccc(CNC(=O)C2CCN(S(=O)(=O)c3cccc(C(F)(F)F)c3)CC2)cc1	-29.8%	3.4%	23.6%	3.1%	8.3%	8.7%	.
c1ccc2c(NC3CC3)nc(-c3ccoc3)nc2c1	4.2%[0.501 µM]	.	.	.	.	.	.	RGS4 confirm=?
Cc1ccc(Cn2ccc(NC(=O)c3cc(-c4ccc(Cl)c(Cl)c4)on3)n2)cc1	3.5%[59 µM]	-2.0%	17.3%	.	-5.2%	3.6%	.
COc1ccc(N2CCC(CNC(=O)Nc3ccc(C)c(C)c3)C2)cc1 (configuration not stated)	2µM*	25.1µM*	?	-13.2%	4.2%	39.8µM*	2.52*
CNC(=O)c1ccc(S(=O)(=O)c2ccc(Cl)cc2)c(NC(C)=O)c1	-3.3%	-1.1%	29.9%	.	0.4%	-6.0%	.
CSc1nnc(C2CCCN2)n1C (configuration not stated)	2.51µM*	?	27.5%	?	-31.8%	17.8µM*	4.48*
NC(=O)c1ccc(-n2nnnc2SCC(=O)c2ccc(O)c(O)c2)cc1	11.2µM*	?	-10.1%	?	-28.6%	?	.	JMJD2E confirm=7.94µM*;FDH counter=-25.9%
Cc1ccc(O)c(C(CC(=O)NCC2(c3ccccc3)CCCC2)c2ccccc2)c1 (configuration not stated)	-29.9%[59 µM]	-22.3%	-4.4%	.	4.3%	-22.3%	.
O=C(NCc1ccccc1)C1CCN(C(=O)c2cnn(-c3ccccc3)c2-n2cccc2)CC1	-4.1%[59 µM]	-15.3%	20.7%	.	-9.4%	-17.5%	.
COc1ccc(C(=O)COC(=O)CN2CC(=O)Oc3ccccc32)cc1Br	?	35.5µM*	-6.5%	.	-9.1%	25.1µM*	25.1*
Cc1ccc(NC(=O)C2CCCN(c3cnccn3)C2)cc1Cl (configuration not stated)	-8.3%[59 µM]	-6.9%	20.0%	.	6.9%	-34.6%	.
C(=N\Nc1ccc2nncn2n1)/c1ccco1	15.2%	2.1%	16.4%	.	23.9%	-25.1%	.
COc1ccc(Cl)cc1NC(=O)CN(c1cccc(C)c1C)S(C)(=O)=O	-18.2%[59 µM]	-11.1%	49.6%	.	1.0%	-0.6%	.
O=C(Nc1ccc(F)c(F)c1)c1cc(S(=O)(=O)N2CCN(c3ccccn3)CC2)ccc1F	?	-18.0%	9.5%	.	5.2%	-0.8%	.
COc1ccc(C(=O)NCc2nnc(SCC(=O)Nc3ccccc3)n2-c2ccccc2)cc1	-15.6%[59 µM]	-10.8%	41.6%	.	-7.8%	0.1%[57.1 µM]	.
Cc1ccc(C(=O)Nc2nc(C)c(C(=O)N(C)C)s2)o1	-18.3%	-20.8%	20.1%	.	3.7%	-12.0%	.
COc1ccc(N2CCN(c3nc(NC(C)(C)C)nc(N4CCCCC4)n3)CC2)cc1	?	?	?	-27.7%	14.9%	3.16µM*	12.6*
CC1Cc2cc(S(=O)(=O)NCc3ccccc3Cl)ccc2N1C(=O)C1CCC1 (configuration not stated)	-1.4%[59 µM]	-16.5%	30.9%	.	-1.3%	1.8%	.
Cc1c(Cl)cccc1NC(=O)Nc1nnc(N(C)Cc2ccccc2)s1	-8.5%[59 µM]	-24.2%	20.1%	.	1.1%	-4.1%	.
Oc1c(CN2CCOCC2)ccc2ccccc12	2.24µM*	?	-30.9%	-11.6%	3.5%	-36.4%	1.26*
Cc1ccc(C)c(S(=O)(=O)N2CCN(Cc3ccc(O)c4ncccc34)CC2)c1	-38.1%	-14.1%	31.6%	?	0.0%	.	.	JMJD2E confirm=35.5µM*;FDH counter=?
COc1cc(OC)cc(-c2nnc3n2N=C(c2cc(OC)ccc2OC)CS3)c1	.	-29.0%	.	.	.	.	.
CCOc1ccc(C(=O)OCc2cc(=O)n3nc(C(C)C)sc3n2)cc1	-1.6%[59 µM]	-8.0%	26.3%	.	6.0%	-10.6%	.
O=C(N=Nc1c(O)n(Cc2ccccc2)c2ccccc12)c1ccc(O)cc1	14.6%[59 µM]	-18.6%	14.9%	-6.4%	-17.8%	-4.7%	.
O=C(Nc1nnc(-c2ccccc2)s1)C1CCCN(C(=O)c2ccoc2)C1 (configuration not stated)	.	-32.6%	?	.	.	.	.	RGS4 confirm=23.8*
COC(=O)Cc1sc(-c2ccccn2)nc1-c1ccccc1	2.24µM*	-26.2%	?	14.6%	-15.6%	9.6%	5.02*
O=C(CSc1nc2ccccc2s1)Nc1ccc(Cl)c(C(=O)O)c1	2.82µM*	50.1µM*	?	0.4%	-1.1%	-37.7%	2.83*
COc1ccc(N2CCN(Cc3nc(N)nc(Nc4ccc(C)c(Cl)c4)n3)CC2)cc1	1.58µM*	35.5µM*	-48.4%	.	11.6%	25.1µM*	7.08*
CCN(Cc1ccccc1)Cc1c(O)ccc2c(=O)c(-c3ccccc3)c(C(F)(F)F)oc12	?	3.1%	86.3%	.	3.7%	-5.8%	44.7*
